Screening results (PubChem)
This is a sample that favours compounds with a hit; in the whole collection about 19% have one here.
HT1080 IDH1KD tx: HT-1080 IDH1 knockdown cell toxicity (counter line). HT-1080 IDH1 knockdown viability, ATP luminescence, 48 h. Potency, µM (top dose mostly 46.1 µM), inactives show top-dose activity, negative = toxicity, hits mostly cytotoxic. hit rate 2% among 360,000. AID 686971;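 further: potency means the concentration at half of the fitted maximal effect; 0% = DMSO wells and -100% = cell-free medium wells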
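Cytotoxicity counter-line: IDH1KD HT-1080, 48 h, CellTiter-Glo. Curves classed by r2, magnitude and activity.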
HT1080NT lethal: kills 2HG-producing HT-1080-NT fibrosarcoma cells | Potency, µM (series often up to 46.1 µM), inactives show at the top dose activity, negative = less viability, usual class: cytotoxic | hit rate 1.6% among 360,000 | HT-1080-NT fibrosarcoma viability, CellTiter-Glo ATP luminescence, 48 h | AID 686970;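 further: NT is the 2HG producing partner of a matched IDH1 knockdown line; potency means the concentration at half of the fitted maximal effect; 0% = DMSO-treated cells and -100% = media-only wells without cells; nearly all actives have a fitted effect of over 55% in size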
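Toxicity toward the 2HG-producing NT line was scored as %Activity, normalised to DMSO and no-cell wells, from CellTiter-Glo luminescence after 48 hours' treatment.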
IL-1B inflam inh: blocks inflammasome-driven IL-1 beta release; THP-1 LPS/ATP IL-1B secretion, AlphaLISA, 16 h; active compounds read low; activity change, % at 57.5 µM; hit rate 4.7% among 360,000; AID 743279; in the data active means activity change below about -50%; inconclusive means mostly about -30% to -49%
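Secreted IL-1B measured by AlphaLISA bead assay after 16 h compound exposure of THP-1 cells; compounds (final up to 57.5 uM) added 1 h before LPS (250 ng/mL) and ATP (1.25 mM) stimulation; lower signal means less secretion.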
TDP1 cell CPT: growth inhibition of DT40 Tdp1-/-;hTDP1 cells with camptothecin (screen for TDP1 inhibitors). chicken DT40 Tdp1-/-;hTDP1 cells + 20 nM CPT, ATP luminescence, 48 h. Potency, µM (highest dose often 46.2 µM), for inactives: at the top dose activity change, negative = growth inhibition, actives largely listed as inhibitors. hit rate 12% among 420,000. AID 686979; further: potency means the concentration at half of the fitted maximal effect; nearly all actives have a fitted effect of over 55% in size
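Chicken DT40 Tdp1-/- cells complemented with human TDP1, 400 cells/well, exposed to compounds plus 20 nM camptothecin for at least 48 h at 37 C; viability read as ATP content by CellTiter-Glo luminescence.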
DT40 TDP1 no CPT: qHTS for Inhibitors of human tyrosyl-DNA phosphodiesterase 1 (TDP1): qHTS in cells in absence of CPT. DT40 Tdp1-/- hTDP1 cells, no CPT, ATP luminescence, 48 h. Potency, µM (highest dose often 46.2 µM), for the others: at the top dose activity change, negative = growth inhibition, usual class: inhibitors. hit rate 15% among 420,000. AID 686978, 2013; further: potency means the concentration at half of the fitted maximal effect; nearly all actives have a fitted effect of over 55% in size
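Stably hTDP1-transfected Tdp1-null chicken DT40 cells were treated with library compounds minus camptothecin and grown for at least 48 hr at 37 °C, after which cellular ATP was quantified by luminescence.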
Numbers without * were called inactive; ? = inconclusive; . = no result shown. Unless noted, the call rests on the fitted dose curve; in most records, active means well fitted curve in the direction sought with a large enough effect; inconclusive means small, poorly fitted or top-dose-only effect, or another doubt; inactive means no such curve, though single readings can be large; an effect the other way counts as inactive or inconclusive. Unless noted, on the % scale 0 is the no-effect control and ±100 the full control effect.

SMILES	HT1080 IDH1KD tx	HT1080NT lethal	IL-1B inflam inh	TDP1 cell CPT	DT40 TDP1 no CPT
CC(C)(C)CN1CCN(Cc2nc(-c3ccc(F)cc3)cs2)CC1CCO (stereo not drawn)	?	?	-20	16µM*	21µM*
O=[N+]([O-])c1nn(-c2ccc3c(c2)OCCO3)n(O)c1=NC1CCN(Cc2ccccc2)CC1	-16%	-21%	5	10µM*	?
COC(=O)[C@@]1(Cc2ccc(F)cc2)[C@H]2c3cc(C(=O)N4CCCC4)n(C)c3C[C@H]2CN1C(=O)c1ccccc1	-19%	-12%	-54*	23µM*	16µM*
Cc1[nH]ccc2cc3nc4ccccc4c3cc12	?	15µM*	-58*	5.2µM*	3.7µM*
COc1cccc(C2c3cc4c(cc3OC(N3CCOCC3)C2C)OCO4)c1O (stereo not drawn)	?	?	0	-91%	8.2µM*
CC(C)OCCCn1c(=O)c2ccccc2n2c(-c3ccccc3F)nnc12	.	.	.	-26%	?
Cc1nc2cc(NC(=O)CS(=O)(=O)c3ccc(F)cc3)ccc2s1	-8%	-4%	-14	?	?
CC(C)[C@H](NC(=O)c1ccccc1Cl)C(=O)Nc1nc(-c2ccccn2)cs1	?	?	71	5.8µM*	5.8µM*
COc1ccc(NC(=O)CN(C)C(=O)c2ccccc2Sc2ncnc3sc(C)c(C)c23)cc1	-7%	2%	9	?	23µM*
Cc1ccc(N(C(=O)Cn2nnc(-c3ccccc3)n2)C(C(=O)NC2CCCCC2)c2ccccn2)cc1C (stereo not drawn)	2%	-3%	0	?	?
O=c1c2[nH]c3cccc(Cl)c3c2ncn1Cc1ccco1	1%	-3%	8	-1%	-5%
CC1CCN(c2ncnc3c2nnn3C)CC1	.	.	.	-20%	-15%
CCn1cc(SCC(=O)N2CCc3ccccc32)c2ccccc21	0%	-11%	-2	?	21µM*
COc1ccc2cc1Oc1cc3c(cc1OC)CC[N+](C)(C)[C@H]3Cc1ccc(cc1)Oc1c(OC)c(OC)cc3c1[C@@H](C2)[N+](C)(C)CC3	.	.	.	17%	?
CCCCn1c(N)c(N(CCOC)C(=O)CN(C)CC(=O)Nc2ccc(Cl)c(Cl)c2)c(=O)[nH]c1=O	-16%	-9%	?	18µM*	?
CCOC(=O)C1=C(C)N(C[C@@H]2CC[C@@H](Cc3ccc(-c4ccccc4)cc3)O2)C(=O)NC1C1CC1 (stereo partly drawn)	4%	4%	11	?	21µM*
O=C1c2ccc(-c3ccc(Cl)c(C(F)(F)F)c3)cc2S(=O)(=O)c2cccc(C(=O)N3CCN(c4ccc(Cl)cn4)CC3)c21	3%	1%	-15	?	13µM*
Cc1ccccc1CS(=O)(=O)c1snnc1C	7%	-1%	-23	-23%	23%
Cc1ccc(NC(=O)CC2SC(=O)NC2=O)cc1 (stereo not drawn)	6%	10%	-4	2.6µM*	5.8µM*
CCOC(=O)N1CCN(S(=O)(=O)c2ccc(C(=O)N(CCCN(C)C)c3nc4ccc(Cl)cc4s3)cc2)CC1	-12%	-18%	-96*	?	18µM*
CCOc1ccc(C(=O)OCC(=O)NCc2ccco2)cc1OCC	9%	11%	-6	3%	-16%
O=C(NCCCN1CCOCC1)c1ccc(CSc2ccc(Cl)cc2)cc1	?	18µM*	-62*	26µM*	21µM*
CSC1=NCCN1C(=O)c1c(-c2c(F)cccc2Cl)noc1C	18%	15%	39	5%	-13%
Cc1ccc2cc(C(=O)O)c(C)nc2c1	22%	23%	3	0%	-13%
COc1ccc(C(=O)n2cnc3ccccc32)cc1[N+](=O)[O-]	-1%	6%	20	0%	-13%
SMILES	HT1080 IDH1KD tx	HT1080NT lethal	IL-1B inflam inh	TDP1 cell CPT	DT40 TDP1 no CPT
O=C(NCCCN1CCN(c2ccccc2F)CC1)C1COc2ccccc2C1 (stereo not drawn)	.	.	.	26µM*	?
CCOc1ccc(N2C(=O)S/C(=C\c3ccc(O)c(OCC)c3)C2=O)cc1	3%	0%	-53*	-101%	16µM*
COc1ccc2c(c1)c(/C=N/Nc1nc3ccccc3[nH]1)c(C)n2C	?	?	-98*	21µM*	?
O=C1N(Cc2cccnc2)C[C@@H]2C[C@@H](c3cccc(OC4CCCC4)c3)N3CCC[C@@]123	-5%	-9%	2	?	?
CCc1nnc(NC(=O)CSc2nnc(CNc3ccc(F)cc3)n2C2CCCCC2)s1	0%	0%	-3	1%	-1%
Cc1ccc2c(c1)c1c3n2CC(=C2C(=O)OC(C)(C)OC2=O)NC3CCC1 (stereo not drawn)	-26%	?	-1	21µM*	21µM*
CCOc1ccccc1/C=C/c1onc(C)c1S(=O)(=O)N1CCC(C(=O)NC)CC1	8%	0%	27	?	?
O=C(c1cccc(Cl)c1)N(Cc1ccco1)Cc1ccccc1Cl	.	.	.	?	-80%
Cc1ccccc1Cn1nnc2c(=O)[nH]c(C3CCN(C(=O)c4ccccc4Cl)CC3)nc21	.	.	.	16µM*	26µM*
Cc1cccc(N2C(N)=NC(N)=NC23CCCCC3)c1	?	-2%	15	16µM*	12µM*
COc1cccc(OCCn2cccc2/C=C2/C(=N)N3OC(C)=CC3=NC2=O)c1	15%	4%	38	-9%	20%
COc1ccc(C2=CC(=O)C[C@H](c3ccc(OC)c(OC)c3)C2)cc1	-1%	0%	-29	13µM*	18µM*
CC(C)N1CCC(N2CCN(Cc3ccc(-c4ccc(Cl)cc4)o3)CC2CCO)CC1 (stereo not drawn)	21µM*	16µM*	-69*	?	18µM*
O=C(Nc1ccc(NC(=O)C2CC2)nc1)c1cccc(F)c1	9%	12%	-4	-11%	-18%
Clc1ccc2oc(-c3ccccc3)cc(=NCCCN3CCOCC3)c2c1	?	?	-91*	?	?
Cn1c(CC(=O)NC(C)(C)CO)c(Sc2ccccc2)c2ccccc21	-20%	-26%	0	15µM*	16µM*
COC(=O)c1cc(-c2ccc(S(=O)(=O)N3CCCCC3)cc2)c(C(F)(F)F)s1	-8%	-14%	9	?	23µM*
CC(=O)c1cccc(N=Nc2c(C)[nH]c3ccccc23)c1	-5%	-6%	0	?	?
CCN(c1ccccc1)S(=O)(=O)c1nnc(NC(=O)C(C)C)s1	-11%	-4%	-16	-13%	-12%
CC(=NNC(=S)SCc1ccccc1)c1ccccn1	?	?	-3	0.052µM*	0.041µM*
O/N=C(\Cn1ccnc1)c1ccccc1	0%	-1%	18	3%	-11%
